# Only some compounds are listed: those with a hit (about 21% of all), similar ones and a draw of the others.
# TDP1 cell CPT = qHTS for Inhibitors of human tyrosyl-DNA phosphodiesterase 1 (TDP1): qHTS in cells in presence of CPT | AID 686979, 2013 | chicken DT40 Tdp1-/-;hTDP1 cells + 20 nM CPT, ATP luminescence, 48 h | hit rate 12% among 420,000 | Potency, µM (series often up to 46.2 µM), for inactives: at the highest dose activity change, negative = growth inhibition, actives largely listed as inhibitors; further: potency means the concentration at half of the fitted maximal effect; nearly all actives have a fitted effect of over 55% in size
#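 Cell growth measured by CellTiter-Glo luminescence after a minimum 48 h, 37 C compound exposure with 20 nM CPT in Tdp1-knockout DT40 cells stably expressing hTDP1, seeded 400/well; qHTS titration format.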
# DT40 TDP1 no CPT = qHTS for Inhibitors of human tyrosyl-DNA phosphodiesterase 1 (TDP1): qHTS in cells in absence of CPT; Potency, µM (highest dose often 46.2 µM), for the others: at the top dose activity change, negative = growth inhibition, usual class: inhibitors; AID 686978, 2013; hit rate 15% among 420,000; DT40 Tdp1-/- hTDP1 cells, no CPT, ATP luminescence, 48 h; further: potency means the concentration at half of the fitted maximal effect; nearly all actives have a fitted effect of over 55% in size
#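 Readout: luminescence from CellTiter-Glo after 30 min in the dark at RT. Cells: DT40 Tdp1-/- with stable hTDP1, 400/well. Exposure: compounds alone, ≥48 hr, 37 °C.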
# RORgamma inh = qHTS for inhibitors of ROR gamma transcriptional activity | Potency, µM (highest dose often 53.6 µM), for the others: at the top dose activity change, negative = inhibition, actives largely listed as inhibitors | Drosophila S2 Gal4-RORgamma UAS-luciferase reporter, 20 h | Nuclear receptor ROR-gamma (Mus musculus), P51450 | hit rate 5.4% among 310,000; further: potency means the concentration at half of the fitted maximal effect; nearly all actives have a fitted effect of over 60% in size
# Target sequence (P51450 whole entry, looked up, the tested form may be a part): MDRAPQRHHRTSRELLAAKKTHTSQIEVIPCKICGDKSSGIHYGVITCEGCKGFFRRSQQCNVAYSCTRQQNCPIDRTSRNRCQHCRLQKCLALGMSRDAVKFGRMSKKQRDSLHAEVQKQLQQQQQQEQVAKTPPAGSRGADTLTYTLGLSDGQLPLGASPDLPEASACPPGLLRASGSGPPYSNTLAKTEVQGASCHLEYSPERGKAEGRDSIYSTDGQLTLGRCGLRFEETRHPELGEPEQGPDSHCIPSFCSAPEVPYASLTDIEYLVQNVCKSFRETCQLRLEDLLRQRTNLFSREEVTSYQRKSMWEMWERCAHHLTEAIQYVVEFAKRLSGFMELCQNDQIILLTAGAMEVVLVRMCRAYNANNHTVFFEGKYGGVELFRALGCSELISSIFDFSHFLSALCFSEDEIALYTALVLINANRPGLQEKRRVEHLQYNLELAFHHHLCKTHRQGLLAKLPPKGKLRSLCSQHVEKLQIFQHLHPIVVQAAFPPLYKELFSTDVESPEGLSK
#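 Using a luciferase readout, inhibitors were identified by reduced reporter activity in Drosophila cells coexpressing a copper-inducible Gal4–ROR gamma fusion and UAS-driven Photinus luciferase, incubated 20 hr after 700 uM copper sulfate.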
# IL1B secr inh = qHTS for Inhibitors of Inflammasome Signaling: IL-1-beta AlphaLISA Primary Screen; activity change, % at 57.5 µM; hit rate 4.7% among 360,000; AID 743279, 2014; THP-1 LPS/ATP IL-1B secretion, AlphaLISA, 16 h; active compounds read low; in the data active means activity change below about -50%; inconclusive means mostly about -30% to -49%
#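 Secreted IL-1B measured by AlphaLISA bead assay after 16 h compound exposure of THP-1 cells; compounds (final up to 57.5 uM) added 1 h before LPS (250 ng/mL) and ATP (1.25 mM) stimulation; lower signal means less secretion.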
# Gal4-VP16 FLuc = VP16 counterscreen qHTS for inhibitors of ROR gamma transcriptional activity | AID 2546, 2010 | Drosophila S2 Gal4-VP16 UAS-luciferase, luminescence, 20 h | Potency, µM (top dose mostly 53.6 µM), without a hit: top-dose activity, negative = inhibition, usual class: inhibitors | hit rate 3.5% among 310,000;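 further: Gal4-VP16 expression switched on by copper sulfate through the metallothionein promoter; potency means the concentration at half of the fitted maximal effect; nearly all actives have a fitted effect of over 50% in size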
# ELG1 DNA repair = qHTS screen for small molecules that inhibit ELG1-dependent DNA repair in human embryonic kidney (HEK293T) cells expressing luciferase-tagged ELG1; Potency, µM (series often up to 46.1 µM), for inactives: top-dose activity change, negative = inhibition, usual class: inhibitors; HEK293T ELG1-luciferase reporter, luminescence, 16 h; DNA damage induced by 5-fluorouridine; AID 504467, 2011; hit rate 2.3% among 330,000; further: potency means the concentration at half of the fitted maximal effect; nearly all actives have a fitted effect of over 55% in size
#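 Step one: seed 2,000 cells per well. Step two: pin-transfer compound or DMSO alongside 5-fluorouridine. Step three: incubate 16 hr, 37 °C, 5% CO2. Step four: add ONE-Glo, wait 30 min, read luminescence.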
# An asterisk follows results filed as active; i = inactive; ? = inconclusive; · = no result shown; [ ] = remark or other dose. Unless noted, the call rests on the fitted dose curve; in most records, active means well fitted curve in the direction sought with a large enough effect; inconclusive means small, poorly fitted or top-dose-only effect, or another doubt; inactive means no such curve, though single readings can be large; an effect the other way counts as inactive or inconclusive. On the % scale 0 is the no-effect control and ±100 the full control effect.
SMILES,TDP1 cell CPT,DT40 TDP1 no CPT,RORgamma inh,IL1B secr inh,Gal4-VP16 FLuc,ELG1 DNA repair
CCc1ccc(-c2cn3c(n2)sc2cc(C(=O)NC4CCCCCC4)ccc23)cc1,12µM*,10µM*,·,·,·,·
O=C(Nc1ccc(S(=O)(=O)NC2=NCCCCC2)cc1)c1ccc(Cl)c([N+](=O)[O-])c1,?,23µM*,·,-96*,·,-6%
Cc1nn2c(=O)cc(COC(=O)c3ccco3)nc2s1,1%,-6%,·,·,·,·
COc1ccc(/C=N/OCC(=O)Nc2nc3ccccc3s2)cc1OC,?,?,2%,-50*,?,-4%
Cc1ccc(OCC(=O)NNC(=O)Nc2ccc(Cl)cc2)c(Br)c1,-23%,-23%,·,-5,·,·
Oc1cccc(/C=N/NC(=S)Nc2cccnc2)c1O,2.3µM*,4.6µM*,4.5µM*,-96*,5.6µM*,21%
Cc1cccc(Nc2ncnc3onc(-c4cccc(Cl)c4)c23)c1C,21µM*,18µM*,-10%,17,2%,-3%
Cc1nc(SCC(=O)N2CCCC2=O)nc(C)c1C,0%,-4%,·,25,·,27%
CCOc1ccc(NS(=O)(=O)c2coc(C(N)=O)c2)cc1,10%,-2%,15%,19,-7%,19%
COc1ccc(/C=C/c2cc(-c3ccc(C)cc3)o[n+]2C)cc1,0.26µM*,0.26µM*,?,-120*,13µM*,?
O=c1cc(CN2CCN(c3ccc(Cl)c(Cl)c3)CC2)c2c(ccc3ccccc32)o1,?,?,·,9,·,·
Cc1cc(C)c(C)c(S(=O)(=O)N[C@@H](C)C(=O)OCC(=O)NC2CCCC(C)C2C)c1C (stereo not given in full),-19%,-21%,·,24,·,?
CCN(Cc1cc(=O)n2ccsc2n1)Cc1nc2cc(OC)c(OC)cc2c(=O)[nH]1,7%,22%,-42%,2,-1%,-11%
C[C@H]1[C@H]2CC[C@H]3C4CC=C5C[C@@H](N(C)C)CC[C@]5(C)C4CC[C@]23CN1C (stereo not given in full),?,?,18%,·,-15%,·
COc1ccc(Nc2cc(C(=O)N3CCc4ccccc4C3)c3ccccc3n2)c(OC)c1,?,?,?,?,-2%,21µM*
O=C(COc1ccccc1)N1c2ccccc2Sc2ccccc21,-37%,-49%,?,-1,0%,2%
Cc1sc2ncnc(SCC(=O)Nc3nc(-c4ccc(F)c(F)c4)cs3)c2c1C,-11%,21µM*,?,33,-12%,25%
COc1ccc(S(=O)(=O)NCc2ccncc2)cc1NC(=O)c1ccccc1,21µM*,16µM*,·,15,·,-23%
CCCC/C=C/C(NC(=O)OCc1ccccc1Cl)c1ccccc1 (stereo not given),·,·,-2%,·,-1%,·
Cc1ccc(CN2CCC(CNC(=O)C3CCCN(c4ncnc5c4nc4n5CCCCC4)C3)CC2)cc1 (stereo not given),?,?,1%,-66*,2%,-17%
O=C(Nc1ccc(N2CCOCC2)c(Cl)c1)c1cccnc1Cl,8%,-26%,?,-6,4%,4%
O=C(COC(=O)c1cn(-c2ccccc2)nc1-c1ccccc1)c1cccc([N+](=O)[O-])c1,0%,-10%,31%,23,-3%,-13%
NC[C@H]1O[C@@H](n2ccc(N)nc2=O)[C@H](O)[C@@H]1O,?,?,·,21,·,·
CCN1CCC(O)(/C=C/c2ccc(C(C)C)cc2)C(C(=O)/C=C/c2ccc(C(C)C)cc2)C1 (stereo not given),15µM*,23µM*,·,-117*,·,·
CC(Nc1nc(=S)nc(Nc2ccc(F)cc2)[nH]1)c1ccccc1 (stereo not given),21µM*,?,?,16,?,-21%
SMILES,TDP1 cell CPT,DT40 TDP1 no CPT,RORgamma inh,IL1B secr inh,Gal4-VP16 FLuc,ELG1 DNA repair
CCOc1ccccc1NC(=O)C(NCCc1ccc(OC)cc1)c1ccccc1 (stereo not given),23µM*,?,7%,-7,-6%,?
C[N+]1(C)CCc2cc3c(cc2[C@@H]1[C@@H]1C(=O)Oc2c1ccc1c2OCO1)OCO3,2%,-13%,6%,·,0%,·
O=Cc1cccnc1SCc1ccccc1,2.3µM*,1.5µM*,·,54,·,·
Cc1ccc(OCC(=O)NNC(=O)C(C)Sc2ncnc3sc(C)c(C)c23)cc1 (stereo not given),1%,-19%,-44%,0,?,24%
C=CCn1c(NCc2cc(Cl)ccc2O)nc2ccccc21,?,?,37%,-69*,-4%,11%
CC(C)Cn1c(N)c(C(=O)COC(=O)c2cc(C(F)(F)F)nc3ccccc23)c(=O)n(C)c1=O,8.2µM*,18µM*,?,6,?,?
N#CC1(NC(=O)Cn2cc(C(F)(F)F)cc(Cl)c2=O)CCCCC1,-2%,0%,-29%,1,2%,-5%
O=C(Nc1ccc2oc(=O)ccc2c1)c1ccc(-c2ccccc2[N+](=O)[O-])o1,1%,?,-44%,23,?,?
COCC(=O)Nc1cc(C(=O)NC2Cc3ccccc3C2)cc2nc(-c3cccnc3)n(C)c12,-10%[9.04 µM],-13%,·,·,·,·
COCCn1c(SCC(=O)Nc2cccc(NC(C)=O)c2)nc2c([nH]c3ccccc32)c1=O,?,3.3µM*,-9%,i,7%,?
O=C(Nc1ccc(F)cc1F)c1cc2ccc3cccnc3c2[nH]1,2.9µM*,?,·,·,·,·
Cc1ccc(NC(=O)NCC2CCN(Cc3cccc(Cl)c3)CC2)c(Cl)c1,?,-30%,-13%,-51*,-6%,2%
CN(C(=S)NC(=O)c1ccc(F)cc1)C1CCCCC1,?,?,0.89µM*,-21,1.1µM*,?
Cc1ccc(Nc2nc3ccccc3c(=O)s2)cc1C,16µM*,12µM*,2.8µM*,0,3.5µM*,7%

# Screening data as filed in PubChem.
